# In PubChem BioAssay:
# Activity calls are given as the source filed them. Unless noted, how the calls were made is not given here.
# Experiments:
# [1] = HepG2 liver cancer cell viability effects, profiling panel, resazurin fluorescence, 24 h, PK04 Diversity Set (AID 1172); conditions: higher = more signal
# [2] = basal S. cerevisiae growth modulation, no modifier, primary screen, OD600, strain BY4716, 24 h, basal condition (AID 1173); conditions: OD600, 24 h, higher = more signal, called active from +8 up or from −8 down
# [3] = MM1S myeloma cell viability, profiling panel, resazurin fluorescence, basal, 24 h, PK04 Diversity Set (AID 1174); conditions: higher = more signal, called active from +8 up or from −8 down;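 further: MM1S multiple myeloma cell line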
# [4] = biological target: Dihydroorotate dehydrogenase (quinone), mitochondrial (Plasmodium falciparum (isolate 3D7)) (UniProt Q08210); assay: PfDHODH enzyme inhibitors, primary screen, biochemical, C-terminal His tag, absorbance 600 nm (AID 1175); conditions: DCIP absorbance 600 nm, higher = more signal, called active from +8 up or from −8 down;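 further: recombinant parasite enzyme with a five histidine tag at its C terminus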
# Chain of Dihydroorotate dehydrogenase (quinone), mitochondrial (Plasmodium falciparum (isolate 3D7)) (Q08210 whole entry, looked up): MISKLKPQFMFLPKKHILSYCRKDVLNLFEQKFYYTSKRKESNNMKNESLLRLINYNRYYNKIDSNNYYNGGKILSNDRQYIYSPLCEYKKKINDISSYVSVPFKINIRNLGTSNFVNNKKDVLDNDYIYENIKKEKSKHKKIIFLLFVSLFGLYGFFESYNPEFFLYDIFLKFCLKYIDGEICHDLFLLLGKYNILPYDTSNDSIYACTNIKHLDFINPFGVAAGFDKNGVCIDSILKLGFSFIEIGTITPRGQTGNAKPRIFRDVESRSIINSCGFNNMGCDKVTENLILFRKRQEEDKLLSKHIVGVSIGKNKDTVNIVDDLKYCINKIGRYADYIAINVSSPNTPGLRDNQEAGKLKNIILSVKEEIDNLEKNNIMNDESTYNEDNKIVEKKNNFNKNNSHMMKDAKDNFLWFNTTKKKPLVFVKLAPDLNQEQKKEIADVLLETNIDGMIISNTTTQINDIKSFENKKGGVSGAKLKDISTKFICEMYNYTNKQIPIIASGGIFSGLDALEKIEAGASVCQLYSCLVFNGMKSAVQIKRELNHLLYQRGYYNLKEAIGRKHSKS
# [5] = P. aeruginosa biofilm formation inhibitors, primary screen, strain PAO1, LB-PBS medium, absorbance 600 nm (AID 1176); conditions: P. aeruginosa PAO1 growth/biofilm, A600, 12 h; higher = more signal
# [6] = S. cerevisiae RM11-1a growth modifiers, primary screen, strain RM11-1a, OD600, basal, 24 h (AID 1177); conditions: OD600, 24 h, higher = more signal, called active from +8 up or from −8 down;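 further: cultures grown under basal conditions with no added stressor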
# [7] = E. coli acrAB mutant growth effects, primary screen, E. coli filamentation inducers, strain DRC39, OD650, 24 h (AID 1178); conditions: higher = more signal, called active from +8 up or from −8 down;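 further: growth measured as culture turbidity by optical density at 650 nm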
# [8] = E. coli acrAB mutant growth effects, primary screen, E. coli filamentation inducers, strain DRC39, OD650, 48 h (AID 1179);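 further: screen aims at cell division blockers that make cells filament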; conditions: E. coli DRC39 delta-acrAB growth, higher = more signal, called active from +8 up or from −8 down
# [9] = RPMI8226 myeloma cell viability, profiling panel, resazurin fluorescence, basal, 24 h, PK04 Diversity Set (AID 1180); conditions: higher = more signal;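 further: RPMI8826 multiple myeloma cell line at 5000 cells per well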
# [10] = biological target: E3 ubiquitin-protein ligase XIAP (Homo sapiens) (UniProt P98170); assay: XIAP binders, primary screen, biophysical, small-molecule microarray, fluorescence 635 nm (AID 1181); conditions: small-molecule microarray binding, higher = more signal;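 further: score merges 667 nm emission and signal to noise over triplicate slides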
# Chain of E3 ubiquitin-protein ligase XIAP (Homo sapiens) (P98170 whole entry, looked up): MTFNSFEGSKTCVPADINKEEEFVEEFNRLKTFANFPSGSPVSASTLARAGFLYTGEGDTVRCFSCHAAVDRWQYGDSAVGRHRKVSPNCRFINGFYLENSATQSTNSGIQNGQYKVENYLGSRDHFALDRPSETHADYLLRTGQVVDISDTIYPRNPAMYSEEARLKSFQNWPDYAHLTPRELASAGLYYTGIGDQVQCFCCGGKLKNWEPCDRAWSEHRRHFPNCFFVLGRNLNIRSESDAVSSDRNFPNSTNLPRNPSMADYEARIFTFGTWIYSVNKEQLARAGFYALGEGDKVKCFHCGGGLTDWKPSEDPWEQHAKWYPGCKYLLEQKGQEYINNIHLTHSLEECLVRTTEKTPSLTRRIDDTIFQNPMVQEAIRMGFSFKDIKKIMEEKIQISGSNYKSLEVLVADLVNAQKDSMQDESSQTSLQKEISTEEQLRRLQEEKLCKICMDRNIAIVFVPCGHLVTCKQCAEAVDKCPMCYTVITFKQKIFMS
# [11] = system: XIP peptide (Xip251-270) binding; assay: small-molecule binders of XIP peptide, primary screen, biochemical, small-molecule microarray, fluorescence 635/667 nm, 0.1 µg/mL protein (AID 1182); conditions: fluorescent protein binding, 635 nm, higher = more signal, called active from +8 up or from −8 down
# XIP peptide (Xip251-270) = assay: small-molecule binders of XIP peptide, primary screen, biochemical, small-molecule microarray, fluorescence 635/667 nm, 0.5 µg/mL protein (AID 1183); conditions: small-molecule microarray binding, fluorescence 635 nm; higher = more signal
# [12] = Plasmodium falciparum growth inhibition, primary screen, strain 3D7, DAPI fluorescence, 100 nL (AID 1184);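 further: parasites grown inside human red blood cells in medium with human serum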; conditions: P. falciparum 3D7 growth, 3 d, higher = more signal
# [13] = biological target: Homeobox protein Hox-A13 (Mus musculus) (UniProt Q62424); assay: inhibitors of HoxA13-DNA binding, primary screen, biochemical, fluorescence polarization, labeled oligonucleotide (AID 1185); conditions: 15 min, higher = more signal, called active from +8 up or from −8 down
# Chain of Homeobox protein Hox-A13 (Mus musculus) (Q62424 whole entry, looked up): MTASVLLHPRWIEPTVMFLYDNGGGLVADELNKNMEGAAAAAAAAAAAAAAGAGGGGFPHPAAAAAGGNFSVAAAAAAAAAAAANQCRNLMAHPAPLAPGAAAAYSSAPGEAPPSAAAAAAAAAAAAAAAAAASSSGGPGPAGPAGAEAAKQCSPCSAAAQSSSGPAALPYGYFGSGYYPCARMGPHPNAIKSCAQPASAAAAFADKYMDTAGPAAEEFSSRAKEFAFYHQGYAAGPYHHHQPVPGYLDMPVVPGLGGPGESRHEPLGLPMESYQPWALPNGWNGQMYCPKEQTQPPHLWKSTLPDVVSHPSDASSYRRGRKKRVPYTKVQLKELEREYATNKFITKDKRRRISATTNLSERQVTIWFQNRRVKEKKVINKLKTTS
# [14] = inhibitors of hydroxyurea-induced Chk1 phosphorylation, primary screen, imaging, HeLa, phospho-Chk1 antibody, percent positive cells (AID 1186); conditions: hydroxyurea-induced phospho-Chk1 immunofluorescence imaging, higher = more signal
# [15] = inhibitors of hydroxyurea-induced Chk1 phosphorylation, primary screen, imaging, HeLa, phospho-Chk1 nuclear intensity (AID 1187); conditions: hydroxyurea-induced phospho-Chk1 immunofluorescence imaging, higher = more signal
SMILES,z-score [1],z-score [2],z-score [3],composite z-score [4],z-score [5],z-score [6],z-score [7],z-score [8],z-score [9],composite z-score [10],composite z-score [11],composite z-score (XIP peptide (Xip251-270)),z-score [12],z-score [13],z-score [14],z-score [15]
C=CC(=C)C1=CCO[C@@H]1[C@H]1CCCN1S(=O)(=O)c1ccccc1[N+](=O)[O-],1.09,-0.793 (inactive),-0.22 (inactive),-0.426 (inactive),-0.578 (inactive),0.223 (inactive),0.858 (inactive),0.714 (inactive),0.187,-0.119,0.162 (inactive),0.281,-1.51,-2.41 (inactive),-0.0283 (inactive),0.0588 (inactive)
[N-]=[N+]=Nc1ccccc1[C@H]1OC(c2ccc(OCCCO)cc2)=N[C@@]1(CCS(=O)(=O)c1ccccc1)C(=O)O,0.181,-1.65 (inactive),0.169 (inactive),0.737 (inactive),-0.319 (inactive),-0.0777 (inactive),2.08 (inactive),0.499 (inactive),0.438,0.143,0.835 (inactive),0.824,-1.46,-4.02 (inactive),0.189 (inactive),0.222 (inactive)
[N-]=[N+]=NCc1ccccc1[C@@H]1OC(c2ccc(OCCCO)cc2)=N[C@]1(Cc1ccccc1N=[N+]=[N-])C(=O)NCc1ccccc1,0.206,1.15 (inactive),-0.0978 (inactive),0.139 (inactive),0.603 (inactive),1.27 (inactive),-0.954 (inactive),-1.96 (inactive),-1.46,0.0852,0.304 (inactive),0.442,-2.29,1.76 (inactive),-0.76 (inactive),-0.767 (inactive)
CCOC(=O)[C@H]1C/C=C/C[C@H](C(=O)OCC)C(=O)O[C@H]2[C@@H](OC)O[C@H](CO)[C@@H](OC(=O)Nc3ccc4c(c3)OCO4)[C@@H]2OC1=O,-4.19,0.273 (inactive),-6.98 (inactive),0.0446 (inactive),1.2 (inactive),1.06 (inactive),1.03 (inactive),1.53 (inactive),-6.84,-0.102,1.28 (inactive),0.832,-1.95,-2.27 (inactive),-0.18 (inactive),-0.0843 (inactive)
COc1cc2c(cc1O)C(C)N(Cc1cccc(OC(F)(F)F)c1)CC2 (stereo not drawn),0.177,-0.713 (inactive),-1.33 (inactive),-1.44 (inactive),-0.255 (inactive),0.279 (inactive),0.506 (inactive),0.324 (inactive),-0.622,0.427,0.714 (inactive),0.907,-2.03,-3.46 (inactive),0.0708 (inactive),-0.033 (inactive)
CO[C@H]1O[C@H](CO)[C@@H](OC(=O)Nc2ccc3c(c2)OCO3)[C@H](OC(=O)Nc2ccccc2)[C@H]1OC(=O)Nc1ccccc1,-1.78,1.38 (inactive),-3.14 (inactive),1.15 (inactive),-0.329 (inactive),2.93 (inactive),0.402 (inactive),-0.728 (inactive),-2.41,0.137,0.981 (inactive),0.831,-2.49,-4.76 (inactive),-0.328 (inactive),-0.439 (inactive)
CC(C)CNC(=O)[C@@]1(c2ccc([N+](=O)[O-])cc2)CC(=O)N(CC23CC4CC(CC(C4)C2)C3)[C@@H]1c1ccc(CO)cc1,-1.69,-0.565 (inactive),-2.08 (inactive),-1.23 (inactive),0.913 (inactive),-0.813 (inactive),0.629 (inactive),1.25 (inactive),-3.32,-0.193,1.1 (inactive),0.796,0.0716,-4.17 (inactive),-0.471 (inactive),-0.141 (inactive)
Cc1ccc(S[C@]2(C(=O)NCCN3CCOCC3)CC(=O)N(Cc3cc(C(F)(F)F)cc(C(F)(F)F)c3)[C@@H]2c2ccc(CO)cc2I)cc1,1.21,-5.83 (inactive),-2.06 (inactive),-0.483 (inactive),-0.407 (inactive),-2.09 (inactive),0.106 (inactive),1.09 (inactive),-2.33,-0.419,0.476 (inactive),0.241,0.439,-2.98 (inactive),-0.064 (inactive),-0.0538 (inactive)
O=C1OCC=C[C@H]2OC34C=CCN(c5ccc(Cl)cc5)C(=O)[C@H]3N(CCCCCCO)C(=O)[C@@H]4[C@@H]12 (stereo partly drawn),0.82,-0.69 (inactive),0.975 (inactive),-1.47 (inactive),-0.497 (inactive),-0.146 (inactive),0.571 (inactive),0.916 (inactive),1.01,-0.138,-0.513 (inactive),-1.03,-0.358,-4.21 (inactive),-0.181 (inactive),-0.0007 (inactive)
O=C1O[C@H](c2ccccc2)[C@H](c2ccccc2)N2[C@H]1[C@@H](C(=O)NC[C@H](O)c1ccccc1)[C@]1(C(=O)Nc3ccc(C#CCCO)cc31)[C@H]2c1ccc(O)cc1,-0.0297,0.047 (inactive),-0.0226 (inactive),-1.4 (inactive),0.432 (inactive),0.117 (inactive),-0.568 (inactive),-0.982 (inactive),-0.186,0.133,-0.105 (inactive),0.278,-1.23,-0.545 (inactive),0.289 (inactive),0.0974 (inactive)
C=CC[C@@]1(C(=O)NCC(O)CO)N=C(c2ccc(OCCCO)cc2)O[C@@H]1c1ccccc1N=[N+]=[N-] (stereo partly drawn),0.896,-0.965 (inactive),-0.12 (inactive),-0.269 (inactive),-0.0709 (inactive),0.0157 (inactive),1.69 (inactive),1.29 (inactive),-0.274,0.0049,1.06 (inactive),0.885,-1.84,-3.62 (inactive),-0.0138 (inactive),0.107 (inactive)
CCOC(=O)C[C@H]1[C@H](OC(=O)Cc2ccc3c(c2)OCO3)[C@@H](NC(=O)C2CCCCC2)c2cc(OCCCO)ccc2N1C(=O)Cc1ccc(OC)cc1,-0.778,-0.815 (inactive),0.184 (inactive),-0.974 (inactive),0.183 (inactive),-1.53 (inactive),0.015 (inactive),0.424 (inactive),0.283,0.0413,-0.219 (inactive),0.128,-0.383,-2 (inactive),-0.585 (inactive),-0.868 (inactive)
COc1cc2c(cc1OC)CN(C(=O)[C@@H]1[C@H]3C(=O)O[C@H](c4ccccc4)[C@H](c4ccccc4)N3[C@H](c3ccccc3OCCO)[C@@]13C(=O)Nc1ccc(C#CCNC(N)=O)cc13)CC2,0.0227,0.74 (inactive),-0.148 (inactive),-0.839 (inactive),2.93 (inactive),3 (inactive),1.13 (inactive),1.31 (inactive),0.088,0.153,0.12 (inactive),0.811,-2.17,2.09 (inactive),-0.229 (inactive),-0.232 (inactive)
C=CCC(OC(C)=O)[C@@H]1[C@@H](N(Cc2ccc(-c3cccc(C(F)(F)F)c3)o2)C(=O)c2ccc(C)cc2)c2cc(OCCCO)ccc2N1C(=O)c1ccc(-c2ccccc2)cc1 (stereo partly drawn),0.0024,-0.15 (inactive),-0.936 (inactive),-0.23 (inactive),0.477 (inactive),0.677 (inactive),-0.456 (inactive),0.0289 (inactive),0.525,-0.127,2.96 (inactive),0.0783,-2.5,-1.07 (inactive),-0.205 (inactive),-0.266 (inactive)
O=C1OCC=C[C@H]2OC34C=CCN(c5ccc6ccccc6c5)C(=O)[C@H]3N(CCCO)C(=O)[C@@H]4[C@@H]12 (stereo partly drawn),-0.364,-0.82 (inactive),-0.712 (inactive),-0.959 (inactive),-0.385 (inactive),-0.13 (inactive),-0.265 (inactive),-0.641 (inactive),-2.41,-0.181,0.185 (inactive),1.03,-1.94,-2.03 (inactive),-0.114 (inactive),-0.226 (inactive)
CC(C)c1ccc(NN2C(C(O)c3cccc(O)c3)C=CC3C(=O)N(c4ccccc4)C(=O)C32)cc1 (stereo not drawn),-0.546,-0.914 (inactive),-0.501 (inactive),0.523 (inactive),0.186 (inactive),1.63 (inactive),-0.0564 (inactive),-0.063 (inactive),-0.111,0.42,0.305 (inactive),0.668,-0.0362,-4.3 (inactive),0.999 (inactive),0.88 (inactive)
CCCNC(=O)[C@@H]1c2ccccc2C(=O)N(Cc2ccccc2)[C@H]1c1ccc(CO)cc1,-0.898,0.215 (inactive),0.0254 (inactive),0.939 (inactive),1.27 (inactive),0.797 (inactive),-0.229 (inactive),-0.969 (inactive),0.477,-0.276,0.838 (inactive),0.312,-1.62,-2.71 (inactive),0.0089 (inactive),-0.142 (inactive)
COC(=O)C(CC#Cc1ccc2c(c1)[C@]1(C(=O)N2)[C@H](C(=O)NC[C@H](O)c2ccccc2)[C@H]2C(=O)O[C@H](c3ccccc3)[C@H](c3ccccc3)N2[C@@H]1c1ccc(OCCO)cc1)C(=O)OC,0.0416,1.77 (inactive),-0.0507 (inactive),-16.8 (active),3.42 (inactive),2.62 (inactive),0.389 (inactive),0.335 (inactive),-0.223,0.201,0.518 (inactive),0.736,-2.15,-2.24 (inactive),-0.0625 (inactive),-0.136 (inactive)
